Shown are actives, neighbours in structure and some others; about 3.4% of the full set was active somewhere.
Mcl1-Noxa inh: Mcl-1/Noxa binding inhibitors, primary screen, biochemical, TR-FRET, 1536-well. actives 1.5% (n = 220,000). Induced myeloid leukemia cell differentiation protein Mcl-1 (Homo sapiens), Q07820. AID 1022, 2008. inhibition, % at 21.7 µM. TR-FRET Mcl-1/Noxa peptide binding, 2 h;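 active = compounds that cut the protein-peptide binding signal by more than 50% relative to plate controls in a single-dose test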;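 note: His-tagged Mcl-1 with rhodamine Noxa BH3 peptide and terbium anti-His antibody; 0% = Mcl-1 plus Noxa peptide wells and 100% = peptide-only wells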
Bim-Mcl-1: inhibitors of Bim peptide binding to Mcl-1, primary screen, biochemical, bead-based flow cytometry, multiplex. Induced myeloid leukemia cell differentiation protein Mcl-1 (Homo sapiens), Q07820. Bim peptide-Mcl-1 binding. inhibition, % at 10 µM. actives 0.1% (n = 190,000); in the data active = inhibition above about 40%;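 note: 0% = no compound tracer wells and 100% = peptide blocker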
eIF4E-4G inh: eIF4E–eIF4G protein interaction inhibitors, primary screen, biochemical, uHTS, TR-FRET, eIF4GI fragment; TR-FRET eIF4E-eIF4GI(517-606) binding, 2 h; inhibition, % at 21.7 µM; actives 0.37% (n = 220,000); AID 782, 2007;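 note: 0% = full FRET control wells and 100% = background wells lacking eIF4GI fragment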
Target sequence (P63073 whole entry, looked up, the tested form may be a part): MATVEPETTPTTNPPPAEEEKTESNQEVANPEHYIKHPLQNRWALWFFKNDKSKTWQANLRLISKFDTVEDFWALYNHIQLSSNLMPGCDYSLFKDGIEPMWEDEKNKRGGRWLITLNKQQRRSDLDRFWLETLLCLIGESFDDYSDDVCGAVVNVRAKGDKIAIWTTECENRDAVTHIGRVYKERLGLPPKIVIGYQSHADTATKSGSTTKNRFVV
Target sequence (Q04637 whole entry, looked up, the tested form may be a part): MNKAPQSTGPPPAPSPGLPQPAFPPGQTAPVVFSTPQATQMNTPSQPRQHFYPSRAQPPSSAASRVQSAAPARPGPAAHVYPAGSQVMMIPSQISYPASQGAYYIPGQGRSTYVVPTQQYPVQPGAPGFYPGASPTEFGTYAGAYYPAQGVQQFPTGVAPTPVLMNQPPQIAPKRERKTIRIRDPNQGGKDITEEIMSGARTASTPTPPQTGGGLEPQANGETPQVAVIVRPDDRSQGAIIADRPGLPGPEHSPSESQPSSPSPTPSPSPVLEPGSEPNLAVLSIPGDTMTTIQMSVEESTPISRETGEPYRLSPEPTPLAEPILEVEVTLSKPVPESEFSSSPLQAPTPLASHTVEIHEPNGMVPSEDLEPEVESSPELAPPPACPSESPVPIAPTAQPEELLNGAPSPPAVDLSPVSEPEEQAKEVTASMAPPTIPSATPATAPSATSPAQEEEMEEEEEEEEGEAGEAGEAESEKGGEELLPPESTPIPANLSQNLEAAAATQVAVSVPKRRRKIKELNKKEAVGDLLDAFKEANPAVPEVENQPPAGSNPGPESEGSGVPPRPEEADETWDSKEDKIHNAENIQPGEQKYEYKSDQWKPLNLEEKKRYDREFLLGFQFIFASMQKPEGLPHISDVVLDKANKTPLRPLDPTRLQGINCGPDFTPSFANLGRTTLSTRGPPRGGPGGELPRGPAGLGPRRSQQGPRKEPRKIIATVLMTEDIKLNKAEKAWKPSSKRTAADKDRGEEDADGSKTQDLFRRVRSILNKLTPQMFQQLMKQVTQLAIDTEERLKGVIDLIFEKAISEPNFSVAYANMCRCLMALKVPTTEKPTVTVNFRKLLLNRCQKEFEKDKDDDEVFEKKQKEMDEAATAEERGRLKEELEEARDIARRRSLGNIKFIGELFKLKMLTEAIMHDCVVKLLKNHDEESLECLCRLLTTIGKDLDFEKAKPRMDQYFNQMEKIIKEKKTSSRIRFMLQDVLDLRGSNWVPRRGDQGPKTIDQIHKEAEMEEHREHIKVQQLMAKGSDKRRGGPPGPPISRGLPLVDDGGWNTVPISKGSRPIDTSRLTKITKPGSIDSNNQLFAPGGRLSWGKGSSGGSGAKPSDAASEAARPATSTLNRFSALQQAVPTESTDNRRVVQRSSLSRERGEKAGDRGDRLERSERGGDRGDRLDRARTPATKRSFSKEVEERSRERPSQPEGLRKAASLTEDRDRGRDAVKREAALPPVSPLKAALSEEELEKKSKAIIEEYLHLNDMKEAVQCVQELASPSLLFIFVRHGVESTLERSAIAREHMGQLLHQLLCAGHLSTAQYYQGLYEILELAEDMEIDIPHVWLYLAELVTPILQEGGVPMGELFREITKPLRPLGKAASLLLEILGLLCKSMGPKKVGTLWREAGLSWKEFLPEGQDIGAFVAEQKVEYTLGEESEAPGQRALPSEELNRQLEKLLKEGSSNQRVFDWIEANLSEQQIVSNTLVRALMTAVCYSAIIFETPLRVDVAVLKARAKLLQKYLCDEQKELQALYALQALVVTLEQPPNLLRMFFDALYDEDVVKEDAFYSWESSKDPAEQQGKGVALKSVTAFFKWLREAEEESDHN
NCF1 inh: p47phox/p22phox peptide binding inhibitors, primary screen, biochemical, uHTS, NADPH oxidase regulatory subunit. fluorescence polarization, 2 h. inhibition, % at 24.7 µM. actives 0.53% (n = 220,000). AID 1274, 2008;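 note: 0% = p47phox with labelled peptide and 100% = labelled peptide alone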
14-3-3 Bad inh: inhibitors of 14-3-3 zeta/Bad binding, primary screen, biochemical, TR-FRET, bovine 14-3-3 zeta | 14-3-3 protein zeta/delta (Bos taurus), P63103 | actives 0.71% (n = 220,000) | AID 781, 2007 | inhibition, % at 21.7 µM | TR-FRET 14-3-3zeta/Dy647-pBad peptide displacement, 1 h;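 active = inhibition above about 70%, limit read from the data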;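 note: 0% = full 14-3-3 plus peptide FRET controls and 100% = background without 14-3-3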
Mcl1-Bid inh: Mcl-1/Bid binding inhibitors, primary screen, biochemical, TR-FRET, 1536-well; Induced myeloid leukemia cell differentiation protein Mcl-1 (Homo sapiens), Q07820; TR-FRET Mcl-1/Bid-Dy647 peptide binding; inhibition, % at 21.7 µM; actives 0.97% (n = 220,000);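 active = compounds that cut the binding signal by more than half at the single screening dose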;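 note: His-tagged Mcl-1 with europium anti-His antibody binding Bid BH3 peptide; 0% = Mcl-1 plus peptide wells and 100% = peptide-only wells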
An asterisk follows results filed as active.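 Rule for the calls, unless noted: active = inhibition above about 30% (limit read from the data); inactive = the rest.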

What do the screens show for `O=C(COC(=O)Cn1cnc2ccccc21)Nc1ccc2c(c1)C(=O)c1ccccc1C2=O`?
Mcl1-Noxa inh: 83.6*; Bim-Mcl-1: 0.0; eIF4E-4G inh: 9.1; NCF1 inh: -4.6; 14-3-3 Bad inh: 45.9; Mcl1-Bid inh: 64.9*

Results for CC1=NOC(=O)/C1=C\c1ccc(-c2ccc(Cl)cc2Cl)o1 ?
Mcl1-Noxa inh: 87.3*; Bim-Mcl-1: -4.0; eIF4E-4G inh: -22.8; NCF1 inh: 21.4; 14-3-3 Bad inh: 61.7; Mcl1-Bid inh: 88.1*

Results for CCOC(=O)c1c(C)[nH]c(N=Nc2ccc(OC)cc2)c1C ?
Mcl1-Noxa inh: 11.6; eIF4E-4G inh: -6.8; NCF1 inh: -11.6; 14-3-3 Bad inh: 29.5; Mcl1-Bid inh: 30.3

Results for CCc1ccc(CCC(=O)Nc2ccc(OC)cc2)o1 ?
Mcl1-Noxa inh: 10.7; Bim-Mcl-1: -3.0; eIF4E-4G inh: -4.6; NCF1 inh: -6.2; 14-3-3 Bad inh: 2.2; Mcl1-Bid inh: -35.4

How did O=C(O)CCSc1nnc(COc2cccc3ccccc23)n1-c1cccc(Cl)c1 do in these assays?
Mcl1-Noxa inh: 19.4; Bim-Mcl-1: -1.0; eIF4E-4G inh: -1.7; NCF1 inh: -15.4; 14-3-3 Bad inh: -3.9; Mcl1-Bid inh: 13.7

How did O=C(COC(=O)c1ccc(NS(=O)(=O)c2cccs2)cc1)Nc1nc2c(F)c(F)c(F)cc2s1 do in these assays?
Mcl1-Noxa inh: 70.9*; Bim-Mcl-1: 0.0; eIF4E-4G inh: 14.7; NCF1 inh: -125.4; 14-3-3 Bad inh: 10.2; Mcl1-Bid inh: 29.2

How did O=C1c2ccccc2C(=O)N1Cc1ccccn1 do in these assays?
Mcl1-Noxa inh: -6.1; Bim-Mcl-1: 1.0; eIF4E-4G inh: 2.1; NCF1 inh: -8.6; 14-3-3 Bad inh: -24.6; Mcl1-Bid inh: -27.3

Results for Cc1ccc(S(=O)(=O)c2cc3c(=O)n4ccccc4nc3n(Cc3ccco3)c2=N)cc1 ?
Mcl1-Noxa inh: 72.2*; Bim-Mcl-1: 1.0; eIF4E-4G inh: 14.9; NCF1 inh: -42.5; 14-3-3 Bad inh: 8.0; Mcl1-Bid inh: 26.4

How did CC(=O)c1cccc(NC(=S)NC(=O)c2ccc(C)cc2Cl)c1 do in these assays?
Mcl1-Noxa inh: 12.9; Bim-Mcl-1: -2.0; eIF4E-4G inh: -1.0; NCF1 inh: -13.5; 14-3-3 Bad inh: -15.5; Mcl1-Bid inh: -27.5

Results for Cc1ccc(OCC(O)Cn2c3ccccc3c3ccccc32)cc1 (stereo not given) ?
Mcl1-Noxa inh: 39.6; Bim-Mcl-1: 0.0; eIF4E-4G inh: -3.5; NCF1 inh: -7.0; 14-3-3 Bad inh: -2.9; Mcl1-Bid inh: -12.7

Results for COc1ccc(NC(=O)c2c(F)cccc2F)cc1S(=O)(=O)Nc1ccc(Br)cc1 ?
Mcl1-Noxa inh: 5.8; Bim-Mcl-1: 42.0*; eIF4E-4G inh: -10.1; NCF1 inh: -29.5; 14-3-3 Bad inh: 9.2; Mcl1-Bid inh: -13.0

What do the screens show for `Clc1nc(Cl)nc(N(c2ccccc2)c2ccccc2)n1`?
Mcl1-Noxa inh: 34.6; Bim-Mcl-1: -1.0; eIF4E-4G inh: 19.3; NCF1 inh: 3.1; 14-3-3 Bad inh: 5.0; Mcl1-Bid inh: 50.7*

What do the screens show for `COc1ccc(S(=O)(=O)Nc2ccccc2Cl)cc1NC(C)=O`?
Mcl1-Noxa inh: 11.3; Bim-Mcl-1: 0.0; eIF4E-4G inh: 0.5; NCF1 inh: -10.1; 14-3-3 Bad inh: 91.3*; Mcl1-Bid inh: -7.7

What do the screens show for `Nc1ccc(C(=O)OCC(=O)Nc2ccc3c(c2)OCO3)cc1[N+](=O)[O-]`?
Mcl1-Noxa inh: 51.9*; Bim-Mcl-1: 0.0; eIF4E-4G inh: 3.1; NCF1 inh: -4.0; 14-3-3 Bad inh: 10.9; Mcl1-Bid inh: -33.2

What do the screens show for `COc1ccccc1NC(=O)Nc1nn(C)c2cccc(OC)c12`?
Mcl1-Noxa inh: 15.5; eIF4E-4G inh: -1.6; NCF1 inh: -21.1; 14-3-3 Bad inh: 3.5; Mcl1-Bid inh: -2.6

How did Oc1ccc(N=C/C=C/c2cccc(Br)c2)cc1-c1nc2ccccc2s1 do in these assays?
Mcl1-Noxa inh: 62.0*; Bim-Mcl-1: -2.0; eIF4E-4G inh: 10.9; NCF1 inh: -5.5; 14-3-3 Bad inh: 6.3; Mcl1-Bid inh: -69.2

Results for Cc1cc(C)nc(NS(=O)(=O)c2ccc(Br)cc2)n1 ?
Mcl1-Noxa inh: 8.6; Bim-Mcl-1: -2.0; eIF4E-4G inh: 1.4; NCF1 inh: 4.0; 14-3-3 Bad inh: 84.5*; Mcl1-Bid inh: 23.4

Results for CCOC(=O)c1nnn(CC(=O)NC(=O)Nc2ccc(F)cc2)c1C(=O)OCC ?
Mcl1-Noxa inh: 12.4; Bim-Mcl-1: -2.0; eIF4E-4G inh: -8.3; NCF1 inh: -6.6; 14-3-3 Bad inh: -8.8; Mcl1-Bid inh: -18.0

How did COc1ccc(Cl)cc1-c1nc(-c2ccc(NC(=O)c3cccs3)cc2)no1 do in these assays?
Mcl1-Noxa inh: -100.2; Bim-Mcl-1: -1.0; eIF4E-4G inh: 7.5; NCF1 inh: -54.5; 14-3-3 Bad inh: 39.7; Mcl1-Bid inh: -96.9

Results for O=C(C1CCCCC1)N1CCN(c2ccnc3cc(Cl)ccc23)CC1 ?
Mcl1-Noxa inh: 11.3; eIF4E-4G inh: -3.8; NCF1 inh: -9.8; 14-3-3 Bad inh: -0.9; Mcl1-Bid inh: 3.4

What do the screens show for `Cc1cc(Br)ccc1OCCCCN1CCCCC1`?
Mcl1-Noxa inh: 30.8; Bim-Mcl-1: -3.0; eIF4E-4G inh: -1.8; NCF1 inh: 48.3*; 14-3-3 Bad inh: 26.9; Mcl1-Bid inh: 32.6

Results for COc1ccc(/C=C(/C#N)C(=O)Nc2cc(C)ccc2C)cc1C(=O)O ?
Mcl1-Noxa inh: -14.7; Bim-Mcl-1: 4.0; eIF4E-4G inh: 3.3; NCF1 inh: 163.3*; 14-3-3 Bad inh: 5.0; Mcl1-Bid inh: 12.2

How did O=C(C(=O)N1CCCC1CO)N1CCCC1CO (stereo not given) do in these assays?
Mcl1-Noxa inh: -10.0; Bim-Mcl-1: -9.0; eIF4E-4G inh: -1.5; NCF1 inh: -10.1; 14-3-3 Bad inh: -16.7; Mcl1-Bid inh: -11.1

Results for C=CCN1C(=O)C(C)S/C1=N\S(=O)(=O)c1ccc(Cl)cc1 (stereo not given) ?
Mcl1-Noxa inh: 7.5; Bim-Mcl-1: -5.0; eIF4E-4G inh: -12.1; NCF1 inh: -4.5; 14-3-3 Bad inh: -4.6; Mcl1-Bid inh: -10.4

Results for CCn1c(=O)c(=O)[nH]c2cc(C(=O)NC3CCCC3)ccc21 ?
Mcl1-Noxa inh: 17.2; Bim-Mcl-1: 0.0; eIF4E-4G inh: -0.5; NCF1 inh: -28.3; 14-3-3 Bad inh: 2.4; Mcl1-Bid inh: -10.3

Bioassay records (PubChem BioAssay)
